This is an account of results in the supplement of paper PMC10037445.

Test [1] has as its system RAW-Dual. The test is described as follows: NF-kB SEAP reporter activity, fold change vs agonist alone; higher = enhanced NF-kB activity. The note with it: library stock concentration (final ~1000-fold dilution): 10 mM. A digest of the protocol: (§1)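 RAW-Dual macrophages were seeded in DMEM at 50,000 cells/well in 384-well plates, given 50 nL of library stock by pin tool, and given a PRR agonist 1 h later. Plates were held at 37 °C, 5% CO2 for 20 hours, after which supernatant was read for IRF by QuantiLuc luminescence and for NF-κB by QuantiBlue absorbance at 620 nm. Reporter activity is expressed as fold change over wells that received agonist alone. A well was called cytotoxic when IncuCyte confluency fell below 70% of agonist controls in both mask sets.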

Test [2] concerns RAW-Dual. The test is described as follows: NF-kB SEAP reporter activity, fold change vs agonist alone; cytotoxicity flag (confluency mask): not cytotoxic; higher = enhanced NF-kB activity. A digest of the protocol:
as §1

Test [3] relates to RAW-Dual. As to the kind of experiment: NF-kB SEAP reporter activity, fold change vs agonist alone; cytotoxicity flag (confluency mask): cytotoxic (confluency <70% of control); higher = enhanced NF-kB activity. In short, it runs like this:
as §1

[4] abbreviates: cytotoxicity flag (confluency mask): cytotoxic (confluency <70% of control), agonist: Imiquimod (TLR7) […].
[5] abbreviates: cytotoxicity flag (confluency mask): cytotoxic (confluency <70% of control), agonist: MPLA (TLR4) […].
[6] abbreviates: agonist: ODN 1826 (TLR9) 0.5 ug/mL.
Where [7] appears, read: agonist: Pam2CSK4 (TLR2/6) 0.1 ug/mL.
Where [8] appears, read: agonist: Pam3CSK4 (TLR2/1) 0.1 ug/mL.
Setting [9] is: cytotoxicity flag (confluency mask): not cytotoxic, agonist: Imiquimod (TLR7) […].
[10] abbreviates: cytotoxicity flag (confluency mask): not cytotoxic, agonist: MPLA (TLR4) […].

In all, about 2,900 compounds were measured (“NF-kB SEAP reporter activity, fold change vs agonist alone”: median about 0.99, highest 2% from about 2.6 on). This is one part of a sample in which the highest values are shown more often than they occur.

In the case of `O=C(NC(NC(=S)Nc1ccc(F)c([N+](=O)[O-])c1)C(Cl)(Cl)Cl)C(c1ccccc1)c1ccccc1` (configuration not stated), the “NF-kB SEAP reporter activity” value in test [1] (setting [4]) is 0.707; in test [1] (setting [5]), 0.521.

On to `O=C(/C=C/c1ccccc1)NC(NC(=S)Nc1cccc2cccnc12)C(Cl)(Cl)Cl` (configuration not stated) (library stock concentration (final ~1000-fold dilution): 10 mM), for which the “NF-kB SEAP reporter activity” value in test [2] (agonist: LPS (TLR4) 0.1 ug/mL) came to 0.779; in test [2] (setting [6]), 0.429; in test [2] (setting [7]), 0.288; in test [2] (setting [8]), 0.388.

As to `O=C(/C=C/c1ccccc1)NC(NC(=S)Nc1ccc(Cl)cc1)C(Cl)(Cl)Cl` (configuration not stated) (library stock concentration (final ~1000-fold dilution): 10 mM), the “NF-kB SEAP reporter activity” value in test [3] (agonist: LPS (TLR4) 0.1 ug/mL) was determined as 2.64; in test [3] (setting [6]), 1.22; in test [3] (setting [7]), 0.494; in test [3] (setting [8]) it was 0.809.

On to `O=C(/C=C/c1ccccc1)NC(NC(=S)Nc1ccc(Cl)cc1)C(Cl)(Cl)Cl` (configuration not stated), for which the “NF-kB SEAP reporter activity” value in test [1] (setting [4]) came out at 1.03; in test [1] (setting [5]) it was 2.18.

As to `O=C(NC(NC(=S)Nc1ccc(F)c([N+](=O)[O-])c1)C(Cl)(Cl)Cl)C(c1ccccc1)c1ccccc1` (configuration not stated) (library stock concentration (final ~1000-fold dilution): 10 mM), the “NF-kB SEAP reporter activity” value in test [3] (agonist: LPS (TLR4) 0.1 ug/mL) worked out at 0.182; in test [3] (setting [6]) it was 0.493; in test [3] (setting [7]), 0.146; in test [3] (setting [8]), 0.135.

On to `O=C(/C=C/c1ccccc1)NC(NC(=S)Nc1cccc2cccnc12)C(Cl)(Cl)Cl` (configuration not stated), for which the entries for the “NF-kB SEAP reporter activity” value in test [1] (setting [9]) and in test [1] (setting [10]) were 0.628 and 0.833, respectively.

`Cc1cc2c(C(=O)NCC(C)c3ccccc3)c(O)c(O)cc2c(O)c1-c1c(C)cc2c(C(=O)NCC(C)c3ccccc3)c(O)c(O)cc2c1O` (configuration not stated): the “NF-kB SEAP reporter activity” value in test [1] (setting [9]) is 1.84; in test [1] (setting [10]), 2.27.

Take `Cc1cc2c(C(=O)NCC(C)c3ccccc3)c(O)c(O)cc2c(O)c1-c1c(C)cc2c(C(=O)NCC(C)c3ccccc3)c(O)c(O)cc2c1O` (configuration not stated) (library stock concentration (final ~1000-fold dilution): 10 mM): the “NF-kB SEAP reporter activity” value in test [2] (agonist: LPS (TLR4) 0.1 ug/mL) worked out at 4.28; in test [2] (setting [6]), 2.93; in test [2] (setting [7]), 0.803; in test [2] (setting [8]), 1.62.

Consider `N=C(N)Nc1nc(CSCCC(=N)NS(N)(=O)=O)cs1`, for which the “NF-kB SEAP reporter activity” value in test [1] (setting [9]) was determined as 0.918; in test [1] (setting [10]), 1.

Regarding `N=C(N)Nc1nc(CSCCC(=N)NS(N)(=O)=O)cs1` (library stock concentration (final ~1000-fold dilution): 10 mM), the “NF-kB SEAP reporter activity” value worked out at 1.03 in test [2] (agonist: LPS (TLR4) 0.1 ug/mL), 1.06 in test [2] (setting [6]), 1.25 in test [2] (setting [7]) and 1.09 in test [2] (setting [8]).

For `CN1CCCC1CCOC(C)(c1ccccc1)c1ccc(Cl)cc1.O=C(O)/C=C/C(=O)O` (configuration not stated) (library stock concentration (final ~1000-fold dilution): 10 mM), the “NF-kB SEAP reporter activity” value came to 1.32 in test [2] (agonist: LPS (TLR4) 0.1 ug/mL), 0.754 in test [2] (setting [6]), 0.873 in test [2] (setting [7]) and 0.64 in test [2] (setting [8]).

As for `CN1CCCC1CCOC(C)(c1ccccc1)c1ccc(Cl)cc1.O=C(O)/C=C/C(=O)O` (configuration not stated), the “NF-kB SEAP reporter activity” value worked out at 1.7 in test [1] (setting [9]) and 0.942 in test [1] (setting [10]).

In the case of `O=C(O)CCCN1CCC(OC(c2ccc(Cl)cc2)c2ccccn2)CC1.O=S(=O)(O)c1ccccc1` (configuration not stated), the “NF-kB SEAP reporter activity” value in test [1] (setting [9]) amounted to 1.08; in test [1] (setting [10]), 1.03.

As to `O=C(O)CCCN1CCC(OC(c2ccc(Cl)cc2)c2ccccn2)CC1.O=S(=O)(O)c1ccccc1` (configuration not stated) (library stock concentration (final ~1000-fold dilution): 10 mM), the “NF-kB SEAP reporter activity” value in test [2] (agonist: LPS (TLR4) 0.1 ug/mL) stood at 1.04; in test [2] (setting [6]) it was 1.06; in test [2] (setting [7]), 1.01; in test [2] (setting [8]), 1.17.

With `N#CC1CC2CC2N1C(=O)C(N)C12CC3CC(CC(O)(C3)C1)C2.O` (configuration not stated), the “NF-kB SEAP reporter activity” value in test [1] (setting [10]) turned out to be 1.19.

Turning to `N#CC1CC2CC2N1C(=O)C(N)C12CC3CC(CC(O)(C3)C1)C2.O` (configuration not stated) (library stock concentration (final ~1000-fold dilution): 10 mM), the “NF-kB SEAP reporter activity” value in test [2] (agonist: LPS (TLR4) 0.1 ug/mL) was 1.27; in test [2] (setting [6]), 1.44; in test [2] (setting [7]), 1.71; in test [2] (setting [8]) it was 1.75.

As to `O=C(O)c1ccc(O)c2ncccc12` (library stock concentration (final ~1000-fold dilution): 10 mM), the “NF-kB SEAP reporter activity” value came to 1.21 in test [2] (agonist: LPS (TLR4) 0.1 ug/mL), 1.04 in test [2] (setting [6]), 0.998 in test [2] (setting [7]) and 1.4 in test [2] (setting [8]).

For `O.c1cnc2c(c1)ccc1cccnc12`, the “NF-kB SEAP reporter activity” value was found to be 2.78 in test [1] (setting [9]) and 2.1 in test [1] (setting [10]).

In the case of `O.c1cnc2c(c1)ccc1cccnc12` (library stock concentration (final ~1000-fold dilution): 10 mM), the “NF-kB SEAP reporter activity” value in test [2] (agonist: LPS (TLR4) 0.1 ug/mL) was determined as 2.48; in test [2] (setting [6]), 1.17; in test [2] (setting [7]), 1.44; in test [2] (setting [8]), 2.06.
